These results are taken from PubChem BioAssay.

For test [1], the target named is ATP-dependent translocase ABCB1 (Homo sapiens) (UniProt P08183). The experiment in a line: P-glycoprotein substrate transport blockade – cell-based (AID 377; in the data active = fluorescence slope change above about 50%). The note with it: MDR1-expressing cells, fluorescent substrate accumulation slope; stronger effect = higher value; concentration not given here.
A short description of test [2]: compounds altering viability of human ES cells (AID 493140; call rule not given here;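 note: cells exposed to compounds for four days before counting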). The settings on record: human embryonic stem cell survival screen; stronger effect = higher value.
The nature of test [3]: P. berghei load reduction in hepatocytes – cell-based, HepG2, luciferase luminescence, HepG2 viability, primary screen (AID 624349).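 Note: 100% = mean of DMSO negative control wells on the same plate.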 The note with it: P. berghei liver stage in HepG2, luciferase luminescence, concentration not given here; parasite load remaining: stronger effect = lower value; viability: measured here: HepG2 viability without parasites.
In test [4] the target is 6-phosphogluconate dehydrogenase, decarboxylating (Homo sapiens) (UniProt P52209). Kind of test: inhibition of human phosphogluconate dehydrogenase – biochemical, recombinant enzyme, NADPH absorbance, primary screen (AID 1159550;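 active = at least 20% inhibition of 6-phosphogluconate dehydrogenase activity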). The settings on record: recombinant 6PGD, NADPH absorbance 341 nm; at 10 µM; stronger effect = higher value.
Test [5] can be described thus: viability loss with induced miR-34 in A549 – imaging, A549 dox-inducible miR-34, nuclei and caspase counts, primary screen (AID 1347080;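 active = compounds whose cell count with miR-34 switched on is under 0.7 times the count with it off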). The note with it: A549 miR-34 inducible, Hoechst nuclei count, 48 h.
Test [6] can be described thus: MELAS cybrid and Rieske KO viability enhancers – cell-based, MELAS cybrids, Rieske KO mouse fibroblasts, CellTiter-Glo, primary screen (AID 1508586;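 active = mean z-score across replicates of 1.96 or higher in either the MELAS or the Rieske mutant cell line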;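 note: z relative to plate mean and SD of compound and empty wells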). The settings on record: low glucose. (In general: ATP-based viability assays read luminescence as a measure of living cells.)
The target of test [7] is Mitogen-activated protein kinase 7 (Homo sapiens) (UniProt Q13164). Kind of test: Gal4-ERK5 driven luciferase induction – cell-based, HTS, primary screen (AID 1508626;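 active = luciferase signal above three times the same-plate solvent-only control wells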;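 note: luciferase driven by Gal4-ERK5 fusion binding five Gal4 sites before minimal TATA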). The settings on record: HeLa Gal4-ERK5 transactivation, 18 h, at 5 µM, stronger effect = higher value.
The target in test [8] is NAD(+) hydrolase SARM1 (Homo sapiens) (UniProt Q6SZW1). The experiment in a line: blocking NAD cleavage by SARM1 SAM-TIR – cell lysate, NAD-Glo luminescence (AID 1508614;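 active = compound whose remaining NAD level is above about 45 nM, limit read from the data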;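 note: higher remaining NAD means stronger inhibition of SARM1 NADase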). The note with it: SAM-TIR HEK293T lysate NADase, at 1 µM, stronger effect = higher value.
A short description of test [9]: blockers of polyQ-driven CASP3 activation – cell-based (AID 1583). The settings on record: polyglutamine-induced caspase-3 activation, cell assay; stronger effect = higher value;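 tested at 10 µM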.
A short description of test [10]: yeast 75Q aggregation reduction – 75Q-TubU reporter (AID 1593). The settings on record: Yeast 75Q polyglutamine aggregation reporter.
A short description of test [11]: restoration of touch response, mutant HTT neurons – whole organism, C. elegans mechanosensory neurons, N-terminal huntingtin (AID 1599). The note with it: C. elegans polyQ-huntingtin mechanosensory neurons, stronger effect = higher value.
A short description of test [12]: blockers of cytochrome c efflux from mitochondria – biochemical, purified mitochondria (AID 1603).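 Note: mouse liver mitochondria challenged with calcium chloride; signal normalized to the plate average as 100%.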 The settings on record: stronger effect = lower value.
Test [13] is described as follows: polyglutamine aggregate formation blockers (AID 1604). The note with it: polyglutamine-induced protein aggregation inhibition assay; stronger effect = higher value; tested at 2.5 µM.
Test [14] can be described thus: rescue of PC12 cells from polyQ htt toxicity – LDH release (AID 1610). The note with it: PC12 mutant huntingtin toxicity, final LDH at 4 uM, stronger effect = lower value. For orientation: LDH leaks from cells whose membrane has failed.
The nature of test [15]: glutamate transport activators, MN-1 cells, MN-1 cell line (AID 1612).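 Note: tested at 1 µM final; 0% = mean of DMSO vehicle wells on each plate; positive means more glutamate uptake than control and negative means less.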 The note with it: MN-1 motor neuron cells, stronger effect = higher value.
A short description of test [16]: 75Q-TubH aggregate inhibition, S. cerevisiae, yeast (AID 1616). The settings on record: S. cerevisiae 75Q-TubH polyglutamine aggregation suppression; stronger effect = higher value.
Test [17] is described as follows: compounds altering circadian rhythm period length – cell-based, LOPAC library, luminescence reporter (AID 2774; call rule not given here;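 note: values are relative to mean of DMSO wells on each plate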). The note with it: circadian reporter cells, at 7 µM, actives lie on both sides.
Test [18] relates to Hepatitis C virus NS3 helicase. Kind of test: blockers of NS3h binding to ssDNA – biochemical, fluorescence polarization, LOPAC1280 library, primary screen (AID 687035; in the data active = inhibition above about 37%). The note with it: Purified HCV NS3 helicase, Cy5-dT15 ssDNA binding fluorescence polarization; stronger effect = higher value; concentration not given here. For orientation: Polarisation of emitted light reports the rotation of a fluorescent probe.

The nature of test [19]: compounds altering Cy5-DNA-NS3h complex signal – biochemical, LOPAC1280, artefact control for HCV NS3 helicase inhibitor project (AID 687037; call rule not given here). The note with it: Cy5-DNA-NS3h complex fluorescence interference counterscreen.
The nature of test [20]: viability loss in pontine glioma line – cell-based, SU-DIPG-IV, MIPE4.0, CellTiter-Glo, qHTS, dose response (AID 1347063; cut-off not given, nearly all actives have AC50 up to about 30 µM;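 note: compound exposure lasted 48 hours before the viability readout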). The note with it: CellTiter-Glo ATP luminescence.
Test [21] in a line: viability loss in pontine glioma line – cell-based, SU-DIPG-XXV, MIPE5.0, CellTiter-Glo, qHTS, dose response (AID 1347065; cut-off not given, nearly all actives have AC50 up to about 26 µM;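 note: cells exposed to compound for 48 hours before ATP readout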). The settings on record: CellTiter-Glo ATP luminescence.
Test [22] is described as follows: growth inhibition of DIPG cells – cell-based, MIPE4.0 library, CellTiter-Glo luminescence, qHTS (AID 1347066; cut-off not given, nearly all actives have AC50 up to about 30 µM;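 note: cells exposed to compound for 48 hours before readout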). The note with it: SU-DIPG-VI viability, CellTiter-Glo ATP luminescence.
Test [23] is described as follows: chitosan synthesis blockers in C. neoformans – flow cytometry, Cibacron Brilliant Red staining (AID 1347148; call rule not given here;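 note: compound exposure lasted three days at 37 degrees C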). The note with it: Cryptococcus neoformans chitosan, stronger effect = lower value; at 10 µM unless noted.
Test [24] can be described thus: blockers of cellular phospholipid synthesis – cell-based, LOPAC library, screen 4, primary screen (AID 1347384; call rule not given here). The note with it: animal cells, phospholipid biosynthesis inhibition screen; at 10 µM.
Test [25] is described as follows: galactose survival enhancers in mitochondrial complex I cybrids – cell-based, galactose medium, ATP luminescence, primary screen (AID 1645843;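 active = z-score of at least 1.8 in each of two replicates, scored against plate mean and spread of sample wells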;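 note: positive z means more ATP and so rescue of galactose-driven cybrid death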). The note with it: complex I mutant cybrid cells, 72 h, stronger effect = higher value.
Where [26] appears, read: stronger effect = lower value, cell number ratio, induced over uninduced.
Setting [27] is: measured here: relative caspase fold change +Dox/-Dox.
Where [28] appears, read: measured here: total cells with miR-34 induction, stronger effect = lower value.
The mark [29] stands for this setting: measured here: total cells without miR-34 induction.
The mark [30] stands for this setting: MELAS cybrid survival, CellTiter-Glo 48 h, stronger effect = higher value.
Setting [31] is: Rieske KO mouse fibroblast survival, CellTiter-Glo 72 h.

The structures appear in SMILES notation. “And” between values parts separate entries of the source, which are not always exact repeats. Identical values can stand only once. Records with an inconclusive call do not appear. For some assays here: Entries with a potency or affinity are not part of this list. The source holds several records for some structures; these can differ, active in one and inactive in another. The source made the active and inactive calls. Cut-off read from the data, not from the text of the source, unless noted: active = parasite load remaining mostly below about 12% (no sharp cut-off); inactive = mostly above about 10%.

ATP-dependent translocase ABCB1 (Homo sapiens), sequence (P08183 whole entry, looked up): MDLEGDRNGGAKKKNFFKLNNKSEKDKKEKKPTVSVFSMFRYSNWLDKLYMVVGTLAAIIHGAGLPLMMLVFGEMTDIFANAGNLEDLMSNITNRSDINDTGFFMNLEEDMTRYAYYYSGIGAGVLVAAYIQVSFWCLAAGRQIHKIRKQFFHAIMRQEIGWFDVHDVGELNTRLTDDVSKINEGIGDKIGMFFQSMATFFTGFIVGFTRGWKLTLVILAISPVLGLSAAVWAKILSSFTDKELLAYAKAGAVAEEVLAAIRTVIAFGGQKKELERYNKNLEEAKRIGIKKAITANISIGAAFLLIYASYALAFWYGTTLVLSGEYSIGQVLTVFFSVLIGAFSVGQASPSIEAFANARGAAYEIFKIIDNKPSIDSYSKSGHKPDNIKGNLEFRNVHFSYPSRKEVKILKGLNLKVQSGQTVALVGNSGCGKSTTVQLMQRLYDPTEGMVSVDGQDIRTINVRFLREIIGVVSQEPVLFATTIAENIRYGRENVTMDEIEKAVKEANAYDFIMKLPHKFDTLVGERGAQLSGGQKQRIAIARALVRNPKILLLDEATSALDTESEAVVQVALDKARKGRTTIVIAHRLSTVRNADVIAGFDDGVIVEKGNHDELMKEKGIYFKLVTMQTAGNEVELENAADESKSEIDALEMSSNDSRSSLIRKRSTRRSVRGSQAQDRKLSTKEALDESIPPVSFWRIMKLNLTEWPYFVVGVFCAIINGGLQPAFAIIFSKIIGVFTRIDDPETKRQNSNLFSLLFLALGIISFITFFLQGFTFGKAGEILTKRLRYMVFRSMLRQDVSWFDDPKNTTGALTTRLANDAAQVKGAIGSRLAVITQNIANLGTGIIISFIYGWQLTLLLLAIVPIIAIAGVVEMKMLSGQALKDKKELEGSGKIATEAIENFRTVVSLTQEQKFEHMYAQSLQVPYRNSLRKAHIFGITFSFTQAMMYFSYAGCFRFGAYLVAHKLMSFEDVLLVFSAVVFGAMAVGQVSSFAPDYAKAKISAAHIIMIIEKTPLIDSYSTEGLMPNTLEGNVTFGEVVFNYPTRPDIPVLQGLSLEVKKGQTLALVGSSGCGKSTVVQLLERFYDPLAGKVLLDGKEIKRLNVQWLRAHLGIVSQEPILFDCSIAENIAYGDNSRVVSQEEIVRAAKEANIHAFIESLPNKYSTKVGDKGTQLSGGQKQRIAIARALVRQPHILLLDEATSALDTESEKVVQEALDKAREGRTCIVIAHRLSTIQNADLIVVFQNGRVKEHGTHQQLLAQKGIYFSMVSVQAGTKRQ
6-phosphogluconate dehydrogenase, decarboxylating (Homo sapiens), sequence (P52209 whole entry, looked up): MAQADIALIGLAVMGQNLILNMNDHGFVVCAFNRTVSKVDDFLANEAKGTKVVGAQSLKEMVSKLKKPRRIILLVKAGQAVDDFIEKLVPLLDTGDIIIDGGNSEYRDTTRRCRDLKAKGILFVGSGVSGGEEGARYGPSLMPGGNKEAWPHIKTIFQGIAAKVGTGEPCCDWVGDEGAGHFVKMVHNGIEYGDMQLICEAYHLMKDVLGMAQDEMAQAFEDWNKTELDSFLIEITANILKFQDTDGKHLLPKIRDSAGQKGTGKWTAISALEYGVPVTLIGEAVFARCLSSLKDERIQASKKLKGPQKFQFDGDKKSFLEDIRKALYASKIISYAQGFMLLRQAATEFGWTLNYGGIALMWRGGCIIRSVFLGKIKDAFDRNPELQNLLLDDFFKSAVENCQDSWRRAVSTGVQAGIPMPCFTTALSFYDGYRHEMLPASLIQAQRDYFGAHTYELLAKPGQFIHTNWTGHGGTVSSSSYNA
NAD(+) hydrolase SARM1 (Homo sapiens), sequence (Q6SZW1 whole entry, looked up): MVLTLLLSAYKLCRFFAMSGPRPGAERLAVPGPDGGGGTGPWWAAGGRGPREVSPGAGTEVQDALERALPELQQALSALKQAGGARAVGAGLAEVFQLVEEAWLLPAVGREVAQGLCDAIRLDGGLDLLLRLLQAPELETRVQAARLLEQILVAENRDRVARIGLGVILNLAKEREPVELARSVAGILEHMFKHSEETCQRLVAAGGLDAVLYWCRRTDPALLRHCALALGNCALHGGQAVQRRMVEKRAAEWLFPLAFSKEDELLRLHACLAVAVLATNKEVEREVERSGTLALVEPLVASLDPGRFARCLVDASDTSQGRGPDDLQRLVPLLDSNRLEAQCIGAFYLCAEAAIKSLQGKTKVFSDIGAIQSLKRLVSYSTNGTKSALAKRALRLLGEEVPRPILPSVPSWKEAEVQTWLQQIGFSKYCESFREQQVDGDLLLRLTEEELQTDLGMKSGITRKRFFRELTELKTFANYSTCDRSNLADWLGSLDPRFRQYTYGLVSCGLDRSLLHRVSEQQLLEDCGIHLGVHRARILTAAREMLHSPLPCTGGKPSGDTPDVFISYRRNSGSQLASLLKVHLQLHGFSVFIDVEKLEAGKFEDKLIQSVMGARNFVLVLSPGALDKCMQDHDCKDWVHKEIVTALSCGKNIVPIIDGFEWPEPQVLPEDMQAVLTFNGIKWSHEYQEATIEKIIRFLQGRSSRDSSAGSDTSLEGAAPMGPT
Mitogen-activated protein kinase 7 (Homo sapiens), sequence (Q13164 whole entry, looked up, the tested form may be a part): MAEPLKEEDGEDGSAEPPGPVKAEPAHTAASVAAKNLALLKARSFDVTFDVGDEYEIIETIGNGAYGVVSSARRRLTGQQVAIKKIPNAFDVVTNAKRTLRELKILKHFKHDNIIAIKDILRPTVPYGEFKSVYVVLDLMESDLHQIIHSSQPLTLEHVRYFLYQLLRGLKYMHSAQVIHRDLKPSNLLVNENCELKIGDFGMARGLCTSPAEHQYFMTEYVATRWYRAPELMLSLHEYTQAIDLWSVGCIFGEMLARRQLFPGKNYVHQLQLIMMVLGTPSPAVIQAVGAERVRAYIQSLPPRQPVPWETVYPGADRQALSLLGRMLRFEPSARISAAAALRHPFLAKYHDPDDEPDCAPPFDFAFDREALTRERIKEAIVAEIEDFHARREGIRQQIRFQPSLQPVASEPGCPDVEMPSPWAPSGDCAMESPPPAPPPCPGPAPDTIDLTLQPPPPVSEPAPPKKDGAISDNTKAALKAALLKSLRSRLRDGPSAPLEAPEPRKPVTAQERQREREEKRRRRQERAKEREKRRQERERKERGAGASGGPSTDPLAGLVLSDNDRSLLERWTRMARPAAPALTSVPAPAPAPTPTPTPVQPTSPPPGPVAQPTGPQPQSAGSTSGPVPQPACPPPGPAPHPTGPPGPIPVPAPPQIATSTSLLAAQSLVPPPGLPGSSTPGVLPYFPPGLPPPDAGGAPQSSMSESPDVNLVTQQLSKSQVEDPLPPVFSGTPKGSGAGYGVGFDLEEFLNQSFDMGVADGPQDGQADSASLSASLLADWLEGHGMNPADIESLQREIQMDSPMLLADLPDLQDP

Usually viability stands for a read-out of living cells in per cent, often relative to untreated cells. In general, inhibition refers to the drop in the measured response relative to a control, in per cent. On to `COc1ccc(C(Cl)=C(c2ccc(OC)cc2)c2ccc(OC)cc2)cc1`, for which, in test [1], the fluorescence slope change was 9.3% (inactive). The survival in test [2] is 4.42 (inactive). Moreover, the parasite load remaining in test [3] was 9.26% (inactive) and 45.4% (inactive) and 50.6% (inactive). The viability in test [3] was 85.2% and 70.2% and 89.6%. For the same molecule, the inhibition in test [4] is 7.15% (inactive). In addition, the fold change was 0.946 (inactive) and 0.925 (inactive) in [5] (setting [26]); 1.03 and 1.43 in test [5] (setting [27]). In addition, the cell count is 9940 and 11400 in [5] (setting [28]); 10500 and 12300 in test [5] (setting [29]). For the same molecule, the z-score in test [6] (setting [30]) is 0.437 (inactive); in test [6] (setting [31]), 0.0944. Besides, the luciferase signal in [7] was 40 AU (inactive).

As to `C[C@H](CCC(=O)O)[C@H]1CC[C@H]2[C@@H]3CC[C@@H]4C[C@H](O)CC[C@]4(C)[C@H]3CC[C@]12C`, the survival in test [2] was 3.25 (inactive). In test [3], the parasite load remaining was 106% (inactive). The viability in [3] is 101%. Further, in [4], the inhibition was 3.51% (inactive). Moreover, the figures for the fold change in test [5] (setting [26]) and in test [5] (setting [27]) were 0.876 (inactive) and 1.28, respectively. For the same molecule, the cell count in test [5] (setting [28]) was found to be 8840; in test [5] (setting [29]) it was 10100. Moreover, the z-score in [6] (setting [30]) was 0.139 (inactive); in test [6] (setting [31]) it was -0.0326. Besides, the luciferase signal in test [7] is 76 AU (inactive).

As to `C=C1CC[C@H](O)C/C1=C/C=C1\CCC[C@]2(C)[C@@H]([C@H](C)/C=C/[C@H](C)C(C)C)CC[C@@H]12`, the fluorescence slope change in test [1] was 66.6% (active). In [3], the parasite load remaining was 50.6% (inactive). Besides, in test [3], the viability was found to be 130%. Moreover, the inhibition in test [4] was 12.3% (inactive). The fold change in [5] (setting [26]) was 0.934 (inactive); in [5] (setting [27]), 1.53. The cell count in test [5] (setting [28]) is 7580; in test [5] (setting [29]), 8110. Besides, the remaining NAD in test [8] is 10 nM (inactive). The luciferase signal in [7] was 144 AU (inactive).

Broadly, the AC50 is the concentration giving half of the maximal activity seen. As to `NC(=NCc1ccccc1)NC(=O)c1nc(Cl)c(N)nc1N`, the fluorescence slope change in test [1] is 28% (inactive). Moreover, the inhibition is 7.39% in test [9], -1% (inactive) in test [18] and -0.294% (inactive) in [4]. In test [10], this molecule showed a score of 1.09. In [11], this molecule returned a rescue above control of 5.46. Further, the cytochrome c release ratio in test [12] was found to be 0.99. The molecule further returned an inhibition of aggregation in test [13] of 14.3%. In test [14], this molecule gave a normalised LDH release of 1.01. Also, the glutamate uptake change in [15] came out at 12.4%. The same molecule gave an aggregation suppression score in test [16] of 1.26. Moreover, the period change in test [17] is 0.11 h (inactive). Further, the survival in test [2] is 1.67 (inactive). Besides, the parasite load remaining in [3] is 116% (inactive) and 20% (inactive). Also, the viability in [3] was 89.9% and 61%. The fluorescence ratio (interference) in test [19] is 1 (inactive). For the same molecule, the result in test [20], in test [22] and in test [24] was inactive. The AC50 in test [21] is 18.6 µM (active). In test [23], the fold fluorescence is 5.57 [at 156.4 µM] (inactive). Besides, the z-score in test [6] (setting [30]) is 2.18 (active) and 1.24 (inactive); in [6] (setting [31]), 1.18 and 1.91; in [25], -0.87 (inactive) and -0.455 (inactive). The luciferase signal in [7] was 56 AU (inactive).

As for `C#C[C@]1(O)CC[C@H]2[C@@H]3CCC4=C(CCC(=O)C4)[C@H]3CC[C@@]21C`, in [2], the survival was 25.3 (inactive). Also, the parasite load remaining in test [3] is 17.7% (inactive) and 100% (inactive). The viability in test [3] was 48% and 90.5%. The inhibition in test [4] was -2.85% (inactive). Further, the fold change was 0.896 (inactive) in test [5] (setting [26]) and 0.927 in test [5] (setting [27]). In addition, the values for the cell count in test [5] (setting [28]) and in test [5] (setting [29]) were 7990 and 8920, respectively. The z-score was 0.723 (inactive) in test [6] (setting [30]) and 0.808 in test [6] (setting [31]). In [8], the remaining NAD is 10 nM (inactive). In test [7], the luciferase signal was 44 AU (inactive).

With `C[C@]12CC[C@H]3C(=CCc4cc(O)ccc43)[C@@H]1CCC2=O`, in [1], the fluorescence slope change was 51.2% (active). Besides, the survival in [2] was 2.75 (inactive). In test [3], the parasite load remaining was 125% (inactive). For the same molecule, the viability in test [3] was determined as 97.4%. For the same molecule, the inhibition in [4] is 9.47% (inactive). Besides, the fold change in test [5] (setting [26]) was 0.908 (inactive); in test [5] (setting [27]) it was 1.13. Also, the cell count in test [5] (setting [28]) amounted to 7380; in test [5] (setting [29]), 8130. Further, the z-score in test [6] (setting [30]) is 0.735 (inactive); in [6] (setting [31]), 0.488. In addition, the remaining NAD in test [8] is 10 nM (inactive). Further, in test [7], the luciferase signal is 84 AU (inactive).
